# From PubChem BioAssay (Tox21)
# Values joined by “and” are separate entries in the source; they are usually repeats but may differ in a detail not shown here. Equal values may be shown once. Records with an inconclusive call do not appear. Where a call stands in place of a potency, no number is given. A structure can be active in one record and inactive in another. Active and inactive are the calls of the source. Unless noted, calls follow the shape of the full dose curve.
# Columns and labels:
# [1] = qHTS assay to identify small molecule agonists of the vitamin D receptor (VDR) signaling pathway - cell viability counter screen (AID 743224; active = well fitted curve in the direction sought with a large enough effect in the repeat runs; an effect the other way counts as inactive or inconclusive; also: series mostly up to about 63 µM; nearly all actives have a fitted effect of over 50% in size)
# Method in brief: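 Cytotoxicity counter screen: VDR-bla cells, 16 h compound exposure at 37C, 5% CO2; CellTiter-Glo luminescence, 30 min RT, same wells as bla read.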
# [2] = qHTS assay to identify small molecule antagonists of the vitamin D receptor (VDR) signaling pathway - cell viability counter screen (AID 743225; active = well fitted curve in the direction sought with a large enough effect in the repeat runs; an effect the other way counts as inactive or inconclusive; also: nearly all actives have a fitted effect of over 50% in size)
# Method in brief: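 Viability counter screen run in the same wells as the beta-lactamase reporter assay: HEK 293T VDR-UAS-bla cells, 16 h compound exposure at 37C with 3 nM (final) 1-alpha,25-dihydroxyvitamin D3. CellTiter-Glo luminescence, 30 min, room temperature.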
# [3] = qHTS assay to identify small molecule agonists of the NFkB signaling pathway (AID 1159509; active = well fitted curve in the direction sought with a large enough effect in the signal ratio in the repeat runs, not every such curve was filed as active; the % refers to the signal ratio; also: series mostly up to about 61 µM)
# Method in brief: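 Beta-lactamase reporter assay run in quantitative high-throughput format on an NF-kB-responsive ME-180 line, with 5 hr compound treatment and a FRET-based blue/green fluorescence readout.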
# [4] = qHTS assay to identify small molecule agonists of the NFkB signaling pathway - cell viability counter screen (AID 1159515); also: series mostly up to about 61 µM; nearly all actives have a fitted effect of over 55% in size
# Method in brief: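 ME-180 NFkB-bla cells, 2,000/well; overnight attach; compound 5 hr, 37 C/5% CO2; LiveBLAzer substrate 1.5 hr RT; then CellTiter-Glo in same wells, 30 min RT, luminescence read.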
# [5] = qHTS assay to identify small molecule agonists of the endoplasmic reticulum stress response signaling pathway (AID 1159516; active = well fitted activation curve with a large enough effect in the signal ratio in the repeat runs, not every such curve was filed as active; the % refers to the signal ratio)
# Method in brief: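 HeLa ESRE-bla reporter line; cpd 5 h, 37 C/5% CO2; LiveBLAzer B/G FRET substrate 2 h RT; ex 405, em 460/530 nm.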
# [6] = qHTS assay to identify small molecule agonists of the endoplasmic reticulum stress response signaling pathway - cell viability counter screen (AID 1159517); also: nearly all actives have a fitted effect of over 50% in size; also: potency is read from the fitted curve at half-maximal effect
# Method in brief: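 After overnight attachment, ESRE-bla HeLa cells were treated with Tox21 library compounds for 5 hr. CellTiter-Glo luminescence, read 30 min post-addition at room temperature, reported viability.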
# [7] = qHTS assay to identify small molecule antagonists of the retinoid-related orphan receptor gamma (ROR-gamma) signaling pathway - cell viability counter screen (AID 1159520; active = well fitted curve in the direction sought with a large enough effect in the repeat runs; an effect the other way counts as inactive or inconclusive; also: nearly all actives have a fitted effect of over 50% in size)
# Method in brief: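 Cytotoxicity was read from cellular ATP (CellTiter-Glo luminescence) after 16 hr at 37 C with 1 uM doxycycline induction. The inducer was added 2 hr after compound transfer to Tet-on ROR gamma CHO cells.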
# [8] = molecular target: Nuclear receptor ROR-gamma (Homo sapiens) (UniProt P51449); assay: qHTS assay to identify small molecule antagonists of the retinoid-related orphan receptor gamma (ROR-gamma) signaling pathway (AID 1159521; active = well fitted curve in the direction sought with a large enough effect in the repeat runs; an effect the other way counts as inactive or inconclusive; also: nearly all actives have a fitted effect of over 50% in size; also: potency is read from the fitted curve at half-maximal effect)
# Method in brief: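 Luminescence readout (ONE-Glo, 30 min RT) after 16 h doxycycline induction; loss of signal scored as antagonism. CHO cells with TET-inducible RORγ and RORE-LUC reporter; compounds added 2 h before 1 uM final doxycycline.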
# [9] = qHTS assay to identify small molecule agonists of the AP-1 signaling pathway - cell viability counter screen (AID 1159525); also: nearly all actives have a fitted effect of over 55% in size
# Method in brief: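 Intracellular ATP by Cell Titer Glo luminescence (30 min, RT) in the same ME-180 AP-1-bla wells after the 5 h compound exposure at 37 °C. Normalised to tetra n-octyl ammonium bromide and DMSO controls.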
# [10] = qHTS assay to identify small molecule agonists of the AP-1 signaling pathway (AID 1159526); also: potency is read from the fitted curve at half-maximal effect
SMILES,Potency [1],outcome [2],outcome [3],outcome [4],outcome [5],Potency [6],outcome [7],Potency [8],outcome [9],Potency [10]
C=CC(=O)NC(C)(C)CS(=O)(=O)O,inactive,inactive,inactive,inactive,inactive,inactive,inactive,inactive,inactive,inactive
C#C[C@]1(O)CC[C@H]2[C@@H]3CCC4=CC(=O)CC[C@@H]4[C@H]3CC[C@@]21CC,inactive,inactive,inactive,inactive,inactive,inactive,inactive,48.6 µM (active) and inactive,inactive,inactive
CCN(CC)CCOC(=O)c1ccc(N)cc1,inactive,inactive,inactive,inactive,inactive,inactive,inactive,inactive,inactive,inactive
COc1ccc(C(=O)c2ccccc2)c(O)c1,,inactive,inactive,inactive,inactive,inactive,inactive,inactive,inactive,inactive
Cc1ccc(O)c(-n2nc3ccccc3n2)c1,,inactive,inactive,inactive,inactive,inactive,inactive,inactive,inactive,inactive
CCN1CCCC1=O,inactive,inactive,inactive,inactive,inactive,inactive,inactive,inactive,inactive,inactive
CCOCCO,inactive,inactive,inactive,inactive,inactive,inactive,inactive,inactive,inactive,inactive
OC[C@@H](O)[C@@H](O)[C@H](O)[C@H](O)CO,inactive,inactive,inactive,inactive,inactive,inactive,inactive,inactive,inactive,inactive
Oc1cccc(O)c1,,inactive,inactive,inactive,inactive,inactive,inactive,inactive,inactive,inactive
O=C(OCc1ccccc1)c1ccccc1,,inactive,inactive,inactive,inactive,inactive,inactive,inactive,inactive,inactive
COc1cc(O)c(C(=O)c2ccccc2)cc1S(=O)(=O)O,,inactive,inactive,inactive,inactive,inactive,inactive,inactive,inactive,inactive
CO[C@H]1C=CO[C@@]2(C)Oc3c(C)c(O)c4c(O)c(c(/C=N/N5CCN(C)CC5)c(O)c4c3C2=O)NC(=O)/C(C)=C\C=C[C@H](C)[C@H](O)[C@@H](C)[C@@H](O)[C@@H](C)[C@H](OC(C)=O)[C@@H]1C,,inactive,inactive,inactive,inactive,inactive,inactive,inactive,inactive,inactive
NC(=O)N/N=C/c1ccc([N+](=O)[O-])o1,inactive,inactive,inactive,inactive,inactive,inactive and 49 µM (active),inactive,inactive,inactive,inactive
COc1ccccc1O,,inactive,inactive,inactive,inactive,inactive,inactive,inactive,inactive,inactive
CCCCC/C(C=O)=C\c1ccccc1,,inactive,inactive,inactive,inactive,inactive,inactive,inactive,inactive,inactive
O=C1OC(c2ccc(O)cc2)(c2ccc(O)cc2)c2ccccc21,,inactive,inactive,inactive,inactive,inactive,inactive,8.57 µM (active) and inactive,inactive,
CC(=O)Oc1ccccc1C(=O)O,,inactive,inactive,inactive,inactive,inactive,inactive,inactive,inactive,inactive
Nc1cccc(N)c1,,inactive,inactive,inactive,inactive,inactive,inactive,inactive,inactive,inactive
CCCCOCCOCCOC(C)=O,,inactive,inactive,inactive,inactive,inactive,inactive,inactive,inactive,inactive
C1CNCCN1,,inactive,inactive,inactive,inactive,inactive,inactive,inactive,inactive,inactive
O=C(O)Cc1cccc2ccccc12,,inactive,inactive,inactive,inactive,inactive,inactive,inactive,inactive,inactive
COC(=O)c1ccc(C=O)cc1,,inactive,inactive,inactive,inactive,inactive,inactive,inactive,inactive,inactive

SMILES,Potency [1],outcome [2],outcome [3],outcome [4],outcome [5],Potency [6],outcome [7],Potency [8],outcome [9],Potency [10]
C/C=C/c1ccc(O)c(OC)c1,,inactive,,inactive,inactive,inactive,inactive,inactive,inactive,inactive
Nc1ccc(N=Nc2ccccc2)c(N)n1,,inactive,inactive,inactive,,inactive,inactive,inactive,inactive,inactive
CN(C)C=O,,inactive,inactive,inactive,inactive,inactive,inactive,inactive,inactive,inactive
CC(=O)/C=C/C1=C(C)CCCC1(C)C,,inactive,,inactive,inactive,inactive,inactive,inactive,inactive,inactive
C[C@]12CC[C@@H]3c4ccc(O)cc4C[C@@H](CCCCCCCCCS(=O)CCCC(F)(F)C(F)(F)F)[C@H]3[C@@H]1CC[C@@H]2O (stereo not given in full),,inactive,inactive,inactive,inactive,inactive,inactive,,inactive,inactive
COC(=O)c1ccc(O)cc1,,inactive,inactive,inactive,inactive,inactive,inactive,,inactive,inactive
COC1=CC(=O)C[C@@H](C)[C@]12Oc1c(Cl)c(OC)cc(OC)c1C2=O,,inactive,inactive,inactive,inactive,inactive,inactive,8.56 µM (active) and 19.3 µM (active) and inactive,inactive,inactive
COCC(C)N (stereo not given),,inactive,inactive,inactive,inactive,inactive,inactive,inactive,inactive,inactive
N[C@@H](Cc1c[nH]c2ccc(O)cc12)C(=O)O,,inactive,inactive,inactive,inactive,inactive,inactive,inactive,inactive,inactive
CN(C)Cc1cc(CN(C)C)c(O)c(CN(C)C)c1,,inactive,inactive,inactive,inactive,inactive,inactive,inactive,inactive,inactive
NCCNc1cccc2ccccc12,,inactive,inactive,inactive,inactive,inactive,inactive,,inactive,inactive
O=c1c(-c2ccc(O)cc2)coc2cc(O)cc(O)c12,,inactive,inactive,inactive,inactive,inactive,inactive,inactive,inactive,inactive
COc1ccc(O)cc1,inactive,inactive,inactive,inactive,inactive,inactive,inactive,,inactive,inactive
Cc1cccc(Nc2cc(Cl)nc(SCC(=O)O)n2)c1C,,inactive,inactive,inactive,inactive,inactive,inactive,inactive,inactive,inactive
O=[N+]([O-])c1ccc(O)cc1,inactive,inactive,inactive,inactive,inactive,inactive,inactive,,inactive,inactive
COc1cc2c(c(OC)c1OC)-c1ccc(OC)c(=O)cc1[C@@H](NC(C)=O)CC2,inactive,inactive,inactive,inactive,,inactive,inactive,538 nM (active) and 686 nM (active) and 37.6 nM (active),inactive,172 nM (active)
CC(C)=CCC/C(C)=C/CO,,inactive,,inactive,inactive,inactive,inactive,inactive,inactive,inactive
C=CCOC(=O)CC(C)C,,inactive,inactive,inactive,inactive,inactive,inactive,inactive,inactive,inactive
C#C[C@]1(O)CC[C@H]2[C@@H]3CCc4cc(O)ccc4[C@H]3CC[C@@]21C,,inactive,inactive,inactive,inactive,inactive,inactive,30.4 µM (active) and inactive,inactive,inactive
C[C@]12CC[C@@H]3c4ccc(O)cc4CC[C@H]3[C@@H]1CCC2=O,inactive,inactive,inactive,inactive,inactive,inactive,inactive,,inactive,inactive
CC(=O)CCC(C)C,,inactive,inactive,inactive,inactive,inactive,inactive,inactive,inactive,inactive
OCCCc1ccccc1,,inactive,inactive,inactive,inactive,inactive,inactive,inactive,inactive,inactive
